IC50, IC90 and percent growth data for 14 compounds are collected here from the supplement of paper PMC5940239.

Molecules are shown by their SMILES.

For the first experiment, the system named is Madurella mycetomatis MM55.
Experiment: not given
The following applies: 7 days.
For `CO/N=C(\C(=O)OC)c1ccccc1CO/N=C(\C)c1cccc(C(F)(F)F)c1`, the IC50 was determined as 1.05 µM.

For the compound `CC1(C)OB(O)c2ccc(C3=NOC(c4cc(Cl)c(F)c(Cl)c4)(C(F)(F)F)C3)cc21` (centres undefined), the half-maximal inhibitory concentration (IC50) stood at 11.7 µM.

In the case of `Nc1c2c(nc3sc4c(c13)CCCC4)CCCC2`, the 50% inhibitory concentration (IC50) turned out to be 9.7 µM.

In turn, `Cc1cccc(C(=O)Nc2ccnc(N(C)C3CCN(CC(C)C)CC3)c2)c1` came in with an IC50 of 26.2 µM.

`CO/C=C(/C(=O)OC)c1ccccc1Oc1cc(Oc2ccccc2C#N)ncn1` displayed an IC50 of 0.6 µM.

A further experiment deals with Madurella mycetomatis MM55. Kind of experiment: IC90; higher = less potent. The settings on record: 7 days.
As for `CO/N=C(\C(=O)OC)c1ccccc1CO/N=C(\C)c1cccc(C(F)(F)F)c1`, the 90% effect concentration (IC90) came out at 28.1 µM.

`CC1(C)OB(O)c2ccc(C3=NOC(c4cc(Cl)c(F)c(Cl)c4)(C(F)(F)F)C3)cc21` (centres undefined) gave an IC90 of 19.4 µM.

Turning to `Nc1c2c(nc3sc4c(c13)CCCC4)CCCC2`, the IC90 worked out at 16.4 µM.

Compound `Cc1cccc(C(=O)Nc2ccnc(N(C)C3CCN(CC(C)C)CC3)c2)c1` had a 90% effect concentration (IC90) of 53.4 µM.

Take `CO/C=C(/C(=O)OC)c1ccccc1Oc1cc(Oc2ccccc2C#N)ncn1`: the concentration for an effect of 90% (IC90) was determined as 20.4 µM.

The next experiment has as its system Madurella mycetomatis MM55. The experiment can be described thus: percent growth relative to solvent control; higher = less inhibition, active = 20 or less. The following applies: 100 µM; 7 days.
Take `CO/N=C(\C(=O)OC)c1ccccc1CO/N=C(\C)c1cccc(C(F)(F)F)c1`: the percent growth was 0.385% (active).

`Cc1nn(C)c(C)c1NS(=O)(=O)c1c(Cl)cc(-c2ccnc(N3CCNCC3)c2)cc1Cl`: the percent growth was 86% (inactive).

As to `CC1(C)OB(O)c2ccc(C3=NOC(c4cc(Cl)c(F)c(Cl)c4)(C(F)(F)F)C3)cc21` (centres undefined), the percent growth was -0.6% (active).

Consider `Nc1c2c(nc3sc4c(c13)CCCC4)CCCC2`, for which the percent growth is -0.0392% (active).

With `Cc1nn(Cc2ccccc2)c(Cl)c1C(=O)NC1CCCCCC1`, the percent growth was 91.1% (inactive).

With `O=C1O[C@@H](CO)CN1c1cc(F)c(C2=CCN(Cc3ccccc3)CC2)c(F)c1`, the percent growth was 70.2% (inactive).

As for `CC(C)(C)C(O)C(Oc1ccc(-c2ccccc2)cc1)n1cncn1` (centres undefined), the percent growth was -0.373% (active).

`Cc1cc(C2=NOC(c3cc(Cl)c(F)c(Cl)c3)(C(F)(F)F)C2)ccc1C(=O)NCc1ccc2c(c1)C(C)(C)OB2O` (centres undefined): the percent growth was 124% (inactive).

On to `Cc1cccc(C(=O)Nc2ccnc(N(C)C3CCN(CC(C)C)CC3)c2)c1`, for which the percent growth is 1.78% (active).

As to `CC1COC(Cn2cncn2)(c2ccc(Oc3ccc(Cl)cc3)cc2Cl)O1` (centres undefined), the percent growth is 0.489% (active).

Regarding `CO[C@@H]1CN(c2ccc(C#CC3(O)CN4CCC3CC4)c(Cc3ccccc3)n2)C[C@H]1O` (some centres undefined), the percent growth was 81.3% (inactive).

Consider `CO/C=C(/C(=O)OC)c1ccccc1Oc1cc(Oc2ccccc2C#N)ncn1`, for which the percent growth is 1.6% (active).

For the compound `O=C1O[C@@H](COc2ccon2)CN1c1cc(F)c(C2=CCN(Cc3ccccc3)CC2)c(F)c1`, the percent growth was 20.9% (inactive).

As to `CCc1nn(C)c(C(=O)NCc2ccc(Oc3ccc(C)cc3)cc2)c1Cl`, the percent growth was 46.6% (inactive).
